Assay results reported in PubChem BioAssay AID1835 (Johns Hopkins Ion Channel Center, 2009).
About 750 (31%) of roughly 2,400 compounds were called active.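 Rule for the calls: active = median signal gain over dofetilide-blocked control wells reaching their mean plus 3 SD, so readout 1 at least 0; inactive = the rest.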 Some of the results follow.

biological target: Voltage-gated inwardly rectifying potassium channel KCNH2 (Homo sapiens) (UniProt Q12809); test: modulators restoring hERG flux under dofetilide – cell-based, thallium flux, duplicate retest, dofetilide IC70, confirmation (AID 1835); settings: hERG cell line, FluxOR thallium flux, dofetilide-blocked; at 10 µM; hits give high values
Sequence (Q12809 whole entry, looked up): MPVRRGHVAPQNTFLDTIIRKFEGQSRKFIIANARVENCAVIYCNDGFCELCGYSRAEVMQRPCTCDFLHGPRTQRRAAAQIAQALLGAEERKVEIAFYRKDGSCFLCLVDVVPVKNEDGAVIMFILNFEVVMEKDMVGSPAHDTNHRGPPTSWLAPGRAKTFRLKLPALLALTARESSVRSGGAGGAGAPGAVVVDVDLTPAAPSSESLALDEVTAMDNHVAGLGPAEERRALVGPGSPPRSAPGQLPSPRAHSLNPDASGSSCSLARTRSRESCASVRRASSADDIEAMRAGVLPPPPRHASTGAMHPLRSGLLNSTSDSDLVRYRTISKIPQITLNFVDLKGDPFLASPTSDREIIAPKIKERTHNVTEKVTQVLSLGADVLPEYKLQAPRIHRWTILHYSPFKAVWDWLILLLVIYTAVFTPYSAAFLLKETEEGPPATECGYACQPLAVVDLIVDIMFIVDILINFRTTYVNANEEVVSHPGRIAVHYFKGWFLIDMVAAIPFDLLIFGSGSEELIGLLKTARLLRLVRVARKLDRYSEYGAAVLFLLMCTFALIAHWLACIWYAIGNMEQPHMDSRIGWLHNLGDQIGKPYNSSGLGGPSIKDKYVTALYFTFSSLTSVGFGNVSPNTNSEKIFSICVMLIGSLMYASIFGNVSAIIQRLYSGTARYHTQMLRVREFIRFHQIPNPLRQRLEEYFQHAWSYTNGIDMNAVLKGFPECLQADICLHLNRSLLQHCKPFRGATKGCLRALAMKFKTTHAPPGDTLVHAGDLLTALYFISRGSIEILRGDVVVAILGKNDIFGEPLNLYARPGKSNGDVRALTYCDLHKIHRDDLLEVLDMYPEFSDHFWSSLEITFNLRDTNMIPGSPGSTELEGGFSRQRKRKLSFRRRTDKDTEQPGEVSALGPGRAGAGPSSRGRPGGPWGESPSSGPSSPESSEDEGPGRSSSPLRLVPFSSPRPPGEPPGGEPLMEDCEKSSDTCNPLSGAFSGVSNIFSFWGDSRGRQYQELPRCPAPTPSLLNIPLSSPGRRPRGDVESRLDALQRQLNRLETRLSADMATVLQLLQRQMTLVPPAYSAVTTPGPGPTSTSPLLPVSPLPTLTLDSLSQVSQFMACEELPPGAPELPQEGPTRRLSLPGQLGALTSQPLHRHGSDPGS

| SMILES | activity increase over dofetilide control, less the hit threshold |
| --- | --- |
| O=C(NC(=S)Nc1ccccc1N1CCCC1)c1ccc(-c2cccc([N+](=O)[O-])c2)o1 | -6% (inactive) |
| O=C(OCc1ccccc1)/C(=C/c1cccc([N+](=O)[O-])c1)NC(=O)c1ccco1 | -5% (inactive) |
| O=C(NC(=S)Nc1ccccc1N1CCCC1)c1cccs1 | 0% (inactive) |
| COc1ccc(S(=O)(=O)Nc2cccc(-n3cnnn3)c2)cc1 | -20% (inactive) |
| Cc1ccc(C(=O)N2CCN(c3ccccc3)CC2)cc1S(=O)(=O)N1CCCC1 | 19% (active) |
| COC(=O)c1c(NC(=O)C2CC=CCC2C(=O)O)sc(C)c1C (stereo unspecified) | -13% (inactive) |
| O=C(c1ccccc1)N1CCc2ccccc21 | -6% (inactive) |
| S=C(N/N=C/c1ccccc1Cl)Nc1cccc(Cl)c1Cl | 23% (active) |
| CN(C(=O)c1cnccn1)c1nnc(-c2cnccn2)s1 | -15% (inactive) |
| O=C(CCSc1ccc(Br)cc1)c1ccc(O)cc1 | 2% (active) |
| O=C(Nc1ccc(Cl)c(Cl)c1)Nc1nnc(CSc2ccccc2)s1 | -10% (inactive) |
| COc1cccc(/C=C2/C(=O)NN(c3ccc(C)c(C)c3)C2=O)c1 | -14% (inactive) |
| CCCCC(CC)CNC(=O)Cn1c(=S)[nH]c2ncccc2c1=O (stereo unspecified) | -12% (inactive) |
| O=C(CCc1ccccc1Cl)Nc1ccc(S(=O)(=O)N2CCOCC2)cc1 | -6% (inactive) |
| Cc1ccc(-c2nc(CS(=O)(=O)CC(=O)NCCN3CCOCC3)c(C)o2)cc1 | -13% (inactive) |
| Cc1[nH]c(-c2ccccn2)nc(=S)c1Cl | 61% (active) |
| N#C/C(=N/Nc1ccc([N+](=O)[O-])cc1)C(=N)N1CCCCC1 | -20% (inactive) |
| O=C(CCn1c(=S)[nH]c2cc3c(cc2c1=O)OCO3)NCc1ccc(Cl)cc1 | -8% (inactive) |
| CC(C)OC(=O)c1c(NC(=O)c2ccco2)sc2c1CCCCC2 | -12% (inactive) |
| COc1cc2c(=O)nc3n(c2cc1OC)C(c1ccccc1)N=C(N)N3 (stereo unspecified) | -8% (inactive) |
| Cc1ccc(S(=O)(=O)Nc2ccc(O)c3ccccc23)c(C)c1 | 5% (active) |
| COc1ccc(C2CC(c3ccc(Cl)cc3Cl)Nc3nc(N)nn32)cc1OC (stereo unspecified) | -10% (inactive) |

| SMILES | activity increase over dofetilide control, less the hit threshold |
| --- | --- |
| CCOC(=O)/C(C)=N/NC(=O)c1ccc([N+](=O)[O-])cc1 | 17% (active) |
| N#CCCN(Cc1ccccc1)C(=S)NC(=O)c1ccccc1 | -3% (inactive) |
| Cn1c(=S)[nH]c2sc3c(c2c1=O)CCC(C(C)(C)C)C3 (stereo unspecified) | 59% (active) |
| O=C(CN1C(=O)COc2ccccc21)NCCCN1CCOCC1 | -2% (inactive) |
| O=C(N/C(=C/c1ccc2c(c1)OCO2)C(=O)N1CCOCC1)c1cccs1 | -18% (inactive) |
| COc1ccc(Cc2c(O)nc(SCC(C)C)[nH]c2=O)cc1 | -18% (inactive) |
| CCOc1ccc(N)c(SSc2cc(OCC)ccc2N)c1 | -43% (inactive) |
| COc1ccccc1-n1c(C)nc2cc(C(=O)NCc3ccc4c(c3)OCO4)ccc21 | -27% (inactive) |
| Cc1ccc(C)c(NC(=S)NC(=O)c2cncc(Br)c2)c1 | 6% (active) |
| O=[N+]([O-])c1ccc(CSc2nnc(SCc3ccc(Cl)cc3)s2)cc1 | 0% (inactive) |
| O=C1c2nc3cc(-c4ccco4)[nH]n3c(=O)c2CN1Cc1ccccc1 | -10% (inactive) |
| Cc1ccc([N+](=O)[O-])c2c1C(N1CC(C)OC(C)C1)C(C)(C)O2 (stereo unspecified) | -24% (inactive) |
| COc1ccc2c(C(=O)CN3CCN(c4ccccc4)CC3)c[nH]c2c1 | -10% (inactive) |
| CCSC(=S)c1c(C)[nH]n(-c2ccccc2)c1=O | -19% (inactive) |
| CCc1cc(=O)[nH]c(SCc2ccc(C)cc2)n1 | -11% (inactive) |
| O=c1c2[nH]c3ccccc3c2nc2n1CCCS2 | 3% (active) |
| Cc1cccc(NC(=O)COc2coc(CN3CCN(c4ccccc4)CC3)cc2=O)c1 | -18% (inactive) |
| COc1ccc2[nH]c3c(=O)n(CCN4CCOCC4)cnc3c2c1 | -14% (inactive) |
| Cc1ccc(C(=O)NC(C)c2ccc(C)c(C)c2)s1 (stereo unspecified) | -6% (inactive) |
| O=C(Nc1nnc(-c2ccc3c(c2)CCCC3)o1)C1COc2ccccc2O1 (stereo unspecified) | -12% (inactive) |
| CC(=O)/C=C1/C(=O)Nc2ccccc21 | -39% (inactive) |
| CC1=NN(C(=O)c2ccc(Cl)cc2)C(O)(c2ccccc2)C1 (stereo unspecified) | -11% (inactive) |

| SMILES | activity increase over dofetilide control, less the hit threshold |
| --- | --- |
| Cc1cc2nccc(-c3ccc(Cl)cc3Cl)n2n1 | -3% (inactive) |
| Cc1cc(=S)nc(-c2ccccn2)[nH]1 | -7% (inactive) |
| O=[N+]([O-])c1cccc(/C=N/N=C\c2ccccc2)c1 | -20% (inactive) |
| CN(C)/C(=N\S(=O)(=O)c1ccccc1)c1ccc(F)cc1 | -9% (inactive) |
| O=C(NNC(=S)NC(=O)c1sc2ccccc2c1Cl)c1ccc(Cl)cc1 | 70% (active) |
| S=c1nc(Cc2ccc(Cl)cc2)[nH]c2ccccc12 | 90% (active) |
| Cc1ccc(/C(O)=C/C(=O)C(=O)NC23CC4CC(CC(C4)C2)C3)cc1 | 10% (active) |
| O=C(COC(=O)C1CCC(=O)N1)Nc1cc(Cl)ccc1Cl (stereo unspecified) | -13% (inactive) |
| O=c1[nH]c(N2CCN(c3ccccc3)CC2)nc2c1CCCC2 | 2% (active) |
| CCC(C)NC(=O)CSc1ncnc2sccc12 (stereo unspecified) | -7% (inactive) |
| COc1cccc(C(=O)NC(=S)Nn2cnnc2)c1OC | -14% (inactive) |
| S=c1nc(C2CCCCC2)[nH]c2ccccc12 | 4% (active) |
| O=C(O)/C=C/c1cn(-c2ccccc2)nc1-c1ccc(-c2ccc([N+](=O)[O-])cc2)o1 | 27% (active) |
| S=c1[nH]c2cc(Cl)ccc2s1 | 93% (active) |
| Cc1ccc(NC(=O)CCC(=O)OCC(F)(F)C(F)F)cc1 | -23% (inactive) |
| CC(C)Oc1cccc(C(=O)NC(=S)N2CCN(c3ccc(C(F)(F)F)cc3[N+](=O)[O-])CC2)c1 | -8% (inactive) |
| CCn1c(=S)[nH]c2c(c1=O)C(C)(C)Cc1ccccc1-2 | 26% (active) |
| CSc1nc2sc3c(c2c(=S)[nH]1)CC(C)(C)OC3 | 81% (active) |
| CCCCCCC1CCC(C(=O)N2CCOCC2)CC1 (stereo unspecified) | -5% (inactive) |
| CCCN(CCC)C(=S)NC(=O)c1ccc(Cl)cc1Cl | 60% (active) |
| Cc1cc(NC(C)C)n2c(nc3ccccc32)c1C#N | -18% (inactive) |
| Oc1ccc2[nH]cnc2c1CN1CCCCC1 | -18% (inactive) |
